Screening data deposited in PubChem BioAssay by several laboratories.
An excerpt weighted towards active compounds, which were near 13% of everything screened.
Lmaj promast: reduces viability of Leishmania major promastigotes; resazurin fluorescence viability; inhibition, % at 10 µM; 200,000 compounds, 9% hits; in the data active = inhibition above about 50%;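 note: promastigotes grown with compound for 44 hours at 28 °C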
CHOP inhibitor: CHOP inhibition in unfolded protein response; CHO-K1 CHOP-promoter luciferase, tunicamycin-induced, 15-18 h; inhibition, % at 10 µM; 220,000 compounds, 3.8% hits;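 active = compounds that reduced the stress-induced luciferase reporter signal by more than about 70% of percent inhibition, limit read from the data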;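 note: 0% = tunicamycin plus vehicle and 100% = wells without tunicamycin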
RAM inhibit: yeast RAM network inhibition. S. cerevisiae dse1pr::URA3 reporter, 5-FOA growth OD615, 2 d; analog-sensitive cbk1-as2 kinase mutant strain. inhibition, % at 50 µM. 190,000 compounds, 1.8% hits. AID 868;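 active = inhibition above a set limit, 3 SD over mean compound inhibition, cut at about 8.4% in these data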;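 note: 0% = DMSO-only wells with no growth and 100% = 10 µM 1-NA-PP1 full growth; inhibition rescues growth on 5-FOA so higher OD means more RAM inhibition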
WT yeast gro inh: growth inhibition of WT yeast, mitochondrial fusion screen. mitochondrial fusion phenotypic screen, WT strain. inhibition, % at 10 µM. 190,000 compounds, 2.1% hits; in the data active = inhibition above about 58%; tested in S. cerevisiae
* hit, by the source's call; · = not tested or not shown.

SMILES	Lmaj promast	CHOP inhibitor	RAM inhibit	WT yeast gro inh
Fc1cccc(Nc2ncnc3c2cnn3-c2ccccc2)c1	·	41.2	·	2.8
O=C(Cn1c(=O)oc2cc(S(=O)(=O)N3CCCC3)ccc21)Nc1ccc(C(F)(F)F)cc1	52.1*	46.1	3.4	-2.2
Fc1cccc(NC(=S)NCCN2CCOCC2)c1	67.3*	48.4	0.3	9.3
COc1ccc(-c2cc(=Nc3ccc(C)cc3)c3ccccc3o2)cc1	63.5*	14.7	-0.3	4.0
C=C(C)c1cccc(C(C)(C)NC(=O)N(Cc2ccccc2)Cc2ccco2)c1	19.3	82.8*	7.6	13.8
CCOC(=O)C1(Cc2cccc(Cl)c2)CCCN(C(=O)c2cccc(C)n2)C1 (stereo unspecified)	-2.0	-1.7	2.2	-20.0
Cc1cccc2nc(Cn3c(=O)n(CCCC(=O)NCc4ccco4)c(=O)c4ccccc43)cc(=O)n12	-6.3	4.7	0.7	3.0
COc1ccccc1-c1cc(C(F)(F)F)nc(N2CCOCC2)n1	3.0	72.4*	1.8	20.2
O=C(Nc1ccc(Cl)cc1)Nc1nc(-c2sccc2Br)cs1	39.7	68.3	2.7	16.3
O=C(COc1ccc2c(c1)CCC2)NCc1cccc(Cl)c1	-6.5	27.7	0.0	11.9
CCOC(=O)C1CCCN(C(=S)Nc2ccc(C)cc2C)C1 (stereo unspecified)	2.0	18.4	0.1	·
Cc1ccccc1C(=O)NC(=S)N(C)CCc1ccccn1	-11.7	-7.7	0.5	-11.4
Cc1cc(C)c(C(=O)CSc2n[nH]c(-c3ccncc3)n2)c(C)c1	97.4*	-10.5	0.5	7.3
CCCn1c(NC(=S)Nc2ccccc2)nc2ccccc21	30.9	1.5	3.1	24.2
COc1cc(OC)c(OC)cc1/C=C/C(=O)c1ccc(NS(=O)(=O)c2ccc(C)cc2)cc1	61.5*	-1.3	9.9*	4.2
Cc1cc(C)c(S(=O)(=O)Nc2ccccc2C(=O)OCC(=O)NCc2ccccc2)c(C)c1	-6.3	29.2	8.7*	-19.7
O=C(N/N=C/c1ccc(-c2ccccc2C(=O)O)o1)c1cccs1	-5.6	-14.3	2.0	-7.2
O=C(Nc1ccc(Cc2ccncc2)cc1)C1CCC(N2C(=O)C3CC=CCC3C2=O)CC1 (stereo unspecified)	-4.8	24.0	2.0	-1.5
Cc1nc(N2CCOCC2)nc(Oc2ccccc2)c1[N+](=O)[O-]	·	12.6	·	·
CC1(C)COC(/C=C/c2ccc([N+](=O)[O-])cc2)=N1	87.0*	-24.2	1.7	9.2
COCCNC(=O)CN(C(=O)Cn1nnc2ccccc21)c1cccc(C)c1C	-10.7	18.5	0.1	-10.5
COc1ccc(/C=C2\Oc3cc(OC(=O)N4CCOCC4)ccc3C2=O)cc1	·	9.3	·	·
CCCCNC(=S)N=Nc1c(O)n(Cc2ccccc2)c2ccccc12	8.9	8.4	8.4	17.8
Cc1cccc(N2CCN(CC(=O)NCC3CCCCC3)CC2)c1C	16.2	75.8*	1.7	27.8
CN1/C(=C\C(=S)NC(=O)c2ccccc2Cl)C(C)(C)c2ccccc21	44.7	21.6	4.0	57.8
SMILES	Lmaj promast	CHOP inhibitor	RAM inhibit	WT yeast gro inh
Cc1cc(Br)ccc1NC(=O)CN1C(=O)C2C3CC(c4ccccc4)C(C3)C2C1=O (stereo unspecified)	54.7*	84.6*	2.5	77.8*
Cc1cnc(C(=O)OCC(=O)NCc2ccc3c(c2)OCO3)cn1	-4.0	-14.1	0.0	-0.8
O=C1c2ccccc2C(=O)N1/N=C/c1ccc(O)c(O)c1O	·	-6.6	·	·
CCOc1cc(N(CC)CC)ccc1/C=C(/C#N)c1nc2ccccc2[nH]1	79.9*	27.2	-0.3	-2.3
CSc1cccc(NC(=S)N(Cc2ccc(C)cc2)Cc2cccnc2)c1	3.9	7.3	4.2	67.5*
CC1CCN(C(=S)c2cn(Cc3cccc(F)c3)c3ccccc23)CC1	66.9*	25.2	5.3	71.3*
Cc1cccc(CN2C(=O)c3ccccc3Sc3ccc(C(=O)NCCN4CCOCC4)cc32)c1	99.8*	7.1	0.1	-12.9
N#CC1=C(N)c2ccccc2CC12CCCCC2	7.6	78.0*	-3.3	22.4
COC(=O)CNC(=S)NC(=O)c1ccc(C(C)(C)C)cc1	0.6	-27.9	-0.8	21.0
COc1ccc2[nH]c(C)c(C(=O)CN(C)CC3OCCO3)c2c1	·	21.1	·	·
CCOc1ccc(Cl)cc1S(=O)(=O)N1CCN(c2ccc(F)cc2)CC1	2.9	32.8	9.0*	38.2
Cc1ccc(S(=O)(=O)NCC(=O)NCC(=O)OC(C(=O)NC(N)=O)C(C)C)cc1C (stereo unspecified)	·	-1.8	·	·
COc1ccc2nc(C)cc(Nc3ccc(N4CCOCC4)cc3)c2c1	51.4*	-12.1	-0.1	17.4
O=C1CCCCC1C(Nc1ccc(Cl)cc1)c1ccccc1 (stereo unspecified)	18.3	93.6*	0.5	38.1
CCOc1cc(CNCCO)cc(Br)c1OCc1ccccc1	75.3*	-8.8	0.8	17.1
